{
  "source": "PubChem BioAssay (EPA / NIEHS)",
  "note": "Records with an inconclusive call do not appear. Active and inactive are the calls of the source. The calls were made as follows: active = hit-call score of the fitted dose curve at least 0.9, where 1 is the maximum; inconclusive = response in the unintended direction; inactive = score below 0.9.",
  "data": [
    {"target": "Luciferin 4-monooxygenase (Photinus pyralis) (UniProt P08659)", "sequence (P08659 whole entry, looked up)": "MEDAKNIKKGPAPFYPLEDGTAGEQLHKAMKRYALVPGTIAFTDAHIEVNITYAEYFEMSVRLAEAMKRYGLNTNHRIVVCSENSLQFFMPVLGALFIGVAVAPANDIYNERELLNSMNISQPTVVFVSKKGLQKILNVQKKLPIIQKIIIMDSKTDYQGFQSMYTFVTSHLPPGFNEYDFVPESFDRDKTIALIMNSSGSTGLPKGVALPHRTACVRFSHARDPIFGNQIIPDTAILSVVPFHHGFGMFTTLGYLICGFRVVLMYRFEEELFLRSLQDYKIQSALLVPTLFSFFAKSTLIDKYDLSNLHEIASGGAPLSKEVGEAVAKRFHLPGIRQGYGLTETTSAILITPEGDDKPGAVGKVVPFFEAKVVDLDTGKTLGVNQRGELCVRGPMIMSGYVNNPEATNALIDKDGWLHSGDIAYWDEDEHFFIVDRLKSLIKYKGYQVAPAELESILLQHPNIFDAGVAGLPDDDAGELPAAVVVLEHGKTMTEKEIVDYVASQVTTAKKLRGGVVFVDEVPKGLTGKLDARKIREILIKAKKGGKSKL", "experiment": "CCTE_Simmons_QuantiLum_inhib_2: CCTE's Firefly Luciferase Inhibition Assay, Simmons Lab (AID 2283767);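 as to AC50: potency for inhibitors that lower luciferase luminescence relative to DMSO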", "summary_of_the_method": "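Cell-free QuantiLum luciferase, 5 ng/well; compounds 5 nM–87.5 uM final, 8 conc, 0.5% DMSO; 30 min, 37C, dark. Detection reagent (150 uM D-luciferin, 147 uM dATP, CoA, DTT, pH 7.8 final) injected per well, kinetic luminescence. Triplicate biological replicates.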", "values": [
      {"smiles": "CC(C)NCC(O)COc1ccc(CC(N)=O)cc1", "note": "(configuration not stated)", "outcome": "inactive"},
      {"smiles": "O=C1OC[C@H](Cc2cccc(O)c2)[C@H]1Cc1cccc(O)c1", "outcome": "inactive"},
      {"smiles": "Oc1ccc2cc(SSc3ccc4cc(O)ccc4c3)ccc2c1", "outcome": "inactive"},
      {"smiles": "CCCCC(CC)COC(=O)c1ccc(O)cc1", "note": "(configuration not stated)", "outcome": "inactive"},
      {"smiles": "Cc1cc(C)nc(NS(=O)(=O)c2ccc(N)cc2)n1", "outcome": "inactive"},
      {"smiles": "Cc1cc(S(=O)(=O)O)ccc1N=Nc1c(O)ccc2ccccc12", "AC50": "27.8 µM (active)"},
      {"smiles": "CCOC(=O)c1ccc(N)cc1", "outcome": "inactive"}
    ]}
  ]
}
